Laboratory results as given in the OligoGym collection.

Target: MON2
Test: pooled miR-30 sensor sort-seq; sequence = guide strand
Settings: shRNA
Note: reference of the scale not given here.

Sequence	sensor-assay potency score (higher = more potent)
TAGAAAATCTGTCACAACCAAC	-1.49
TACAATATCACGAAAAACCTTG	-0.21
TTGTTCTATAATATCTCTGTGT	-0.519
TATTTGACCAACAAATTCCTTA	-0.301
AACATCTACAACTATTTGCAGG	-1.11

Target: MOV10
Test: as above
Settings: shRNA

Sequence	sensor-assay potency score (higher = more potent)
TTCACCTTGAAGGTCAGCCCAT	-0.593
TTGAAGGTAAAGTTCACCTTGA	0.564
AAGCTGATCTTGAAGTCGCGGT	0.0595
TTCTTCTACTGAACCCACCTTC	-0.0526
TTGTACAGGGAGTTGTAGGTGA	0.0022
TTCAGGTAGGAAGTCACTGTGG	-0.627
TTAATTGCCTCCACTAACGTGA	0.283
TTGATCTCTGCGATCTCCTTAG	-0.607
TTGAGTTTCACATCTGAGGGCA	0.674
TTTCTTTACAGAACTCCAGGAA	-0.0759
TAACGTGACAGTCTTGCCGGTG	-0.472
TATTCCTGCAGCTTCTTCTTGG	0.321

Target: MPDU1
Test: as above
Settings: shRNA

Sequence	sensor-assay potency score (higher = more potent)
TAAAAGAATCGGCACGAGCAGC	-0.833
TTGGTCGTAGCATTTCTCAGGT	0.125
TCCTCTGTAGTGCATGACCAGG	-1.87
TTCCACTAAAAGAAAACCCTGG	0.439
TTTCTAAGGATCTGGATCCATC	-1.09
TGAATGGAAGTGAAGATTCGGG	-0.586
TAGTGCATGACCAGGAAGCAGA	-0.943
TTTCTCAGGTAAAAGAATCGGC	0.459
TAATAGTACATGTACAGGGCTT	-0.0728
ATGCTGTAGACCATGGTCCCAG	-1.15
TTACACAGCTGGAAATTGCTGC	0.224
TTTCACAGTCTGTCCTCTGTAG	0.208

Target: MPG
Test: as above
Settings: shRNA

Sequence	sensor-assay potency score (higher = more potent)
TAAATGATGTACACGTACAGGG	-0.261
TCTAGCTGGTCGCTGCTTCTTT	-0.646
TACAGCTTCATCCTGTGCCAGG	-1.03
TGGTCGAAGAACTCCAACCCCA	-1.62
TTCTTTTGCCCCATCCGTCGGC	-0.549
AAGAACTCCAACCCCAGTCGGG	-0.896
TTCATGCAGAAGTACATGCCGT	-0.872
TCGACCACACTGACCCAGGGGC	-0.746
TGCTCTAGCTGGTCGCTGCTTC	-0.856
TCATGCAGAAGTACATGCCGTA	0.083
TCTGTCGACCACACTGACCCAG	-0.682
